Measurements published in PubChem BioAssay AID504834 (National Center for Advancing Translational Sciences (NCATS), 2011).
The whole screen tested about 320,000 compounds, of which about 22,000 (6.9%) were called active. Another 27% or so got no clear call; they are omitted. The sample holds actives, similar compounds and a random draw of the others, so the mix is not that of the screen. The call rests on the fitted dose curve; in most records, active means well fitted inhibition curve with a large enough effect; inconclusive means small, poorly fitted or top-dose-only effect, or another doubt; inactive means no such curve, though single readings can be large or run the other way.

Experiment: Primary qHTS for delayed death inhibitors of the malarial parasite plastid, 96 hour incubation
Settings: P. falciparum luciferase reporter growth; series mostly up to 28.7 µM; activity change, negative = inhibition: at the top concentration
Procedure, shortened: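 Delayed-death screen, second-generation endpoint: infected erythrocytes, 2% hematocrit, 0.05% parasitemia final; 96 hours at 37 C, 5% CO2; luciferase detection reagent; luminescence decrease equals reduced growth.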
On the % scale 0 is the no-effect control and ±100 the full control effect; potency means the concentration at half of the fitted maximal effect.

SMILES | activity change, negative = inhibition | Potency
CC[C@@H](C)[C@H](NC(=O)CCc1c(C)c2cc3c4c(oc3c(C)c2oc1=O)CCCC4)C(=O)O | 7% (inactive) | 
CN1CCN(C2=NCCO2)CC1 | 6.75% (inactive) | 
Cc1ccc2[nH]cc(CCNC(=O)C3CCCCC3)c2c1 | 290% (inactive) | 
Cc1ccc(NS(=O)(=O)c2ccc3c(c2)CC(=O)N3)cc1Cl | 14% (inactive) | 
O=C(Nc1cccnc1Cl)c1cc(-c2ccccc2O)on1 | 9.57% (inactive) | 
COCCn1cnc2c1c(=O)n(CC(=O)NN)c(=O)n2Cc1ccccc1 | -3.42% (inactive) | 
CCCN(C(=O)c1nc2nccc(C)n2n1)c1c(N)n(Cc2ccccc2)c(=O)[nH]c1=O | -13.1% (inactive) | 
COc1ccc(CNC(=O)CN2C(=O)NC3(CCCc4sccc43)C2=O)cc1 (stereo unspecified) | -17.9% (inactive) | 
O=C(CN(C(=O)CCC(=O)Nc1nccs1)c1ccc(F)cc1)NCc1ccc2c(c1)OCO2 | 45.9% (inactive) | 
CC(=O)NC(CC(=O)Nc1nc(-c2ccccc2)c(C(C)=O)s1)c1ccccc1 (stereo unspecified) | 3.68% (inactive) | 
CC(C)Nc1nnc(SC(C)C(=O)N(C)C2CCCCC2)s1 (stereo unspecified) | -6.33% (inactive) | 
CCn1cc(C(=O)OCC(=O)Nc2cccc(C)c2)c(=O)c2ccc(C)nc21 | 20.8% (inactive) | 
CCOC(=O)CC1COCCN1C(=O)c1cc(COc2ccc(F)c(F)c2)on1 (stereo unspecified) | 16.8% (inactive) | 
COc1ccc(CCn2c(-c3ccco3)nc3nc4ccccc4nc32)cc1OC | -6.63% (inactive) | 
Cc1ccc(C)c(SCc2nc3sc(C(=O)O)c(C)c3c(=O)[nH]2)c1 | 15.7% (inactive) | 
CC(=O)c1sc(NC(=O)CCCOc2ccccc2C)nc1C | 13.9% (inactive) | 
C/C(=N\NC(=O)Cc1ccccc1[N+](=O)[O-])c1cccnc1 | -21.8% (inactive) | 
O=S(=O)(NCCCN1CCOCC1)c1ccc(F)c(Cl)c1 | -15.7% (inactive) | 
CCOC(=O)N1CCN(Cc2nc3ccc([N+](=O)[O-])cc3c(=O)n2-c2cccc(OC)c2)CC1 |  | 2.33 µM (active)
COc1cc(NC(=O)c2cncc(-c3ccc(C#N)cc3)c2)cc(C(=O)Nc2cccc(C(F)(F)F)c2)c1 |  | 6.57 µM (active)
COc1ccc(C(C(=O)NC2CCCC2)N(CCCO)C(=O)Cn2nnc(-c3ccc(C)o3)n2)cc1 (stereo unspecified) |  | 3.7 µM (active)
Cn1c(-c2ccc(F)cc2)cc2onc(-c3ccccc3Cl)c2c1=O | 69.3% (inactive) | 
CCC(C)n1[nH]c(=O)c2c(C)cc(C)nc21 (stereo unspecified) | 4.88% (inactive) | 
O=C(Nc1ccccc1)N(Cc1cccnc1)Cc1ccco1 | -7.92% (inactive) | 
Cc1cc(N=Nc2ccc3ccccc3c2)ccc1O | 85.3% (inactive) | 
CCOC(=O)C1CCN(Cc2ccc(-c3ccccc3)cc2)CC1 | -21.5% (inactive) | 

SMILES | activity change, negative = inhibition | Potency
COc1ccc(NC(=O)CN(C)C(=O)c2ccc(COc3ccccc3)o2)cc1 | -4.52% (inactive) | 
CCOc1ccc2c(c1)C(c1ccc(C)cc1)=NNC(c1ccc(C)cc1)=N2 | -7.17% (inactive) | 
CCCCCn1c(=O)[nH]c2cc(C(=O)NCCCN3CCCCC3C)ccc2c1=O (stereo unspecified) | 11.9% (inactive) | 
O=C(Nc1ccc(C(=O)O)cc1)/C(=C\c1ccccc1)NC(=O)c1ccc(Br)cc1 | 52.1% (inactive) | 
O=C(c1ccc(S(=O)(=O)N2CCOCC2)cc1)N1CCN(c2ccccc2)CC1 | -21.8% (inactive) | 
Cc1cc(C)cc(Oc2nc3c(C)cccn3c(=O)c2/C=C(\C#N)C(=O)NC2CCS(=O)(=O)C2)c1 (stereo unspecified) |  | 11.7 µM (active)
Cn1c(=O)c2c(ncn2CCc2ccccc2)n(C)c1=O | 33.2% (inactive) | 
CN(C(=O)COC(=O)c1nc(Cl)ccc1Cl)C1CCS(=O)(=O)C1 (stereo unspecified) | 23.1% (inactive) | 
COc1ccccc1CCC(=O)OCC(=O)N1CCN(S(=O)(=O)c2ccc(C)cc2C)CC1 | 3.54% (inactive) | 
NC1=C([N+](=O)[O-])C(c2ccccc2)C2=C(CCCC2=O)O1 (stereo unspecified) | 0.515% (inactive) | 
Oc1ccc(-c2cccc(-c3ccc(O)cc3)c2)cc1 | 40.9% (inactive) | 
CCCC(O)(c1ccc(OC)cc1)C(CN(C)C)c1ccccc1 (stereo unspecified) |  | 14.7 µM (active)
Cc1ccc(C)c(Cn2cnc3c(oc4ccccc43)c2=O)c1 |  | 2.08 µM (active)
Cc1cccn2c(=O)c3cc(C(=O)NCC4CCCO4)c(=N)n(Cc4ccc(F)cc4)c3nc12 (stereo unspecified) |  | 9.28 µM (active)
Cc1nc(SCC(=O)N2CC(=O)Nc3ccccc32)c2c(C)c(C)sc2n1 | 0% (inactive) | 
Cc1ccc(S(=O)(=O)NCc2nc3ccccc3c(=O)n2N)cc1 | 19% (inactive) | 
O=C(NCc1cccc(Cl)c1)C1=CC=CN2CCS(=O)(=O)N=C12 | -17.2% (inactive) | 
O=C(COC(=O)c1cccc(Cl)c1)NC1CCCCCCC1 | -26.1% (inactive) | 
CCOc1ccccc1N1CCN(C(=S)Nc2ccc(S(N)(=O)=O)cc2)CC1 | -29.4% (inactive) | 
Cc1nc(N)[nH]c(=O)c1Oc1cccc(C(F)(F)F)c1 | -0.57% (inactive) | 
Cc1ccccc1CN1CCC(C(=O)Nc2ccc(Oc3cccnc3)cc2)CC1 | -25.5% (inactive) | 
Cc1ccc(CCNC(=O)c2ccc3nc4ccccc4c(=O)n3c2)cc1 | 29.7% (inactive) | 
Cc1cccc(N2C(=O)c3ccc(C(=O)Nc4cccc(C(=O)O)c4)cc3C2=O)c1 |  | 13.1 µM (active)
Cc1ccccc1N1CCN(CCCN2C(=O)C3CCCCN3C2=O)CC1 (stereo unspecified) | 7.49% (inactive) | 
COc1ccc(C(=O)Nc2ccccc2C(=O)NCc2ccco2)cc1 | 5.08% (inactive) | 
